Measurements taken from the supplement of paper PMC3334620.
Over roughly 33,000 sequences, “E-score (-0.5 to 0.5)” has its median near -0.054; the highest 2% begin near 0.35. Many of the other results were omitted from the sample, so the highest values are more common in it than they were.

Target: T1, Stb5 (UniProt P38699)
T1 sequence: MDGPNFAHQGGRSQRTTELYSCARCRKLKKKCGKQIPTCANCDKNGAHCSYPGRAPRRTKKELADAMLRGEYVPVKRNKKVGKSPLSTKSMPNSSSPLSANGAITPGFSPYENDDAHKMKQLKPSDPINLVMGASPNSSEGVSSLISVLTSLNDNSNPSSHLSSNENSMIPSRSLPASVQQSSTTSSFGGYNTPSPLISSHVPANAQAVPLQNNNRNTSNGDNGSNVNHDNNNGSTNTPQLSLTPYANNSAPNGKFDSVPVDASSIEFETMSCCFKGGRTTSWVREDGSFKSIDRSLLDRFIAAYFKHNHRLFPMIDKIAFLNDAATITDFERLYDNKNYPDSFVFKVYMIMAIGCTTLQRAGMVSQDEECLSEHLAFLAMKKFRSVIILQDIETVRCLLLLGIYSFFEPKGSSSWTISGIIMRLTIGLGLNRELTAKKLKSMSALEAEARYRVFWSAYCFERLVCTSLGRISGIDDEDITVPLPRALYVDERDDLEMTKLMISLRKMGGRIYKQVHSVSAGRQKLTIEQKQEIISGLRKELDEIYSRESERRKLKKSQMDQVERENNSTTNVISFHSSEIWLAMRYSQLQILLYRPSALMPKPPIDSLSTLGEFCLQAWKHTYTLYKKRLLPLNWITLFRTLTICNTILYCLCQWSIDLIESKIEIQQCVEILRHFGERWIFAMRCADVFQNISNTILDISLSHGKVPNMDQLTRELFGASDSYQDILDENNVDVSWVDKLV
Assay: PBM E-score (8-mer binding enrichment) (E-score (-0.5 to 0.5)); higher = stronger / more preferred TF binding
Conditions: protein concentration: 200 nM; construct: GST-full length
Method in brief: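 PURExpress in vitro transcription/translation supplied GST-tagged yeast transcription factors, either full-length or DNA-binding domain. Applied at about 100-200 nM to universal all-10-mer Agilent arrays double-stranded by primer extension, the bound protein was detected with fluorescent anti-GST. E-scores, modified Wilcoxon-Mann-Whitney statistics, were given by the Universal PBM Analysis Suite to ungapped eight-base words pooled with their reverse complements after masliner normalisation.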

| Sequence | PBM E-score |
| --- | --- |
| TACGCCGA | 0.299 |
| AGTGATAA | -0.0882 |
| ATGTGGGC | 0.089 |
| CGTCCGCC | 0.338 |
| AGCGGACG | 0.284 |
| AAGTCCGC | 0.46 |
| GACTCCGC | 0.333 |
| AACGGAGT | 0.378 |
| TGAGTTAA | -0.155 |
| GATGATAA | 0.0422 |
| AACGGGGT | 0.373 |
| ATAGCCGA | 0.216 |
| CGCTAGAG | 0.0369 |
| TTTCAAAA | -0.0616 |
| TGACGCAA | -0.174 |
| CGGCATTC | 0.285 |
| CACCGGTG | 0.408 |
| CTAAAGCC | 0.228 |
| GGGGGTGA | -0.123 |
| AGGCGGTA | 0.287 |
| CGGACCCA | 0.381 |
| AGTTCAGC | -0.299 |
| ACCGCTGA | 0.255 |

| Sequence | PBM E-score |
| --- | --- |
| AAATGTTC | -0.138 |
| GTCCGCCA | 0.4 |
| AGCACGAC | -0.2 |
| ATCGGTCC | 0.396 |
| ACGCTGCT | -0.0899 |
| ATCGGTGA | 0.366 |
| CCCCGCCA | 0.406 |
| AGGTCCTG | -0.205 |
| ACCGGCAT | 0.337 |
| CTGTGTCC | 0.136 |
| CACAATGA | -0.244 |
| GAGCGGTA | 0.316 |
| CGCAGACA | -0.0673 |
| CCAGCCAG | -0.223 |
| AGCGCCCG | 0.198 |
| AATAAGCA | -0.0559 |
| ATAACACG | -0.0233 |
| CGGAGGGC | -0.0349 |
| CGTGAGGC | -0.133 |
| CATTACCG | 0.205 |
| GTCGGGGA | 0.382 |
| CCGCGGAA | 0.265 |
| AGCGGTGC | 0.396 |

| Sequence | PBM E-score |
| --- | --- |
| AATCCCAT | -0.042 |
| CTACCGAC | 0.264 |
| ATTCGCCC | 0.125 |
| GCCTCACA | -0.212 |
| AAAACCCT | -0.074 |
| CCCTGGCG | 0.114 |
| CGGCATGA | 0.367 |
| ATAGAATA | -0.0414 |
| GCGGCACC | 0.353 |
| CGCTGCCC | -0.0156 |
| GTCCACAC | 0.162 |
| AGAGGTAC | -0.205 |
| AGCGCAGA | -0.0263 |
| TTCACCAA | -0.0231 |
| CCCGACCG | 0.355 |
| GGTTTGGA | 0.0254 |
| TCTGCAGA | 0.00207 |
| CATGTGCC | -0.177 |
| ACTCGACT | -0.224 |
| AAGGACCT | 0.00048 |
| ATGCCGAC | 0.386 |
| AGAATGAT | -0.254 |
| AGGTCCGC | 0.425 |

| Sequence | PBM E-score |
| --- | --- |
| CATAAAGC | -0.0703 |
| CCGCTCGA | 0.328 |
| CATTTCTA | 0.0892 |
| CTAACACC | 0.401 |
| AGTCGGCA | 0.325 |
| AACTGCGT | -0.00018 |
| ACGGGGCC | 0.221 |
| GAGAGGCC | -0.0937 |
| CGGTCTCC | 0.195 |
| GATTCTCC | 0.112 |
| AGCGGTAA | 0.34 |
| GGCTAGTA | -0.139 |
| CCTCCGCC | 0.223 |
| CACCGCGG | 0.419 |
| GCCGATGA | 0.357 |
| ACCCCCCA | -0.204 |
| ATAACACC | 0.461 |
| CGGCTTCA | 0.259 |
| CCGCGGGC | 0.335 |
| ATAACGAG | -0.103 |
| TCCGGACA | 0.259 |
| AAACCAGG | -0.00613 |
| ACCCCTGA | -0.108 |

| Sequence | PBM E-score |
| --- | --- |
| GGCGGTGA | 0.376 |
| ATCTGCCA | -0.118 |
| TCGCTAGA | -0.243 |
| AGTCCGGG | 0.274 |
| CATAGAAG | -0.126 |
| CAGCGTGC | 0.0885 |
| AGGGGTAA | -0.249 |
| GCCCGCCA | 0.284 |
| ACAGCGGG | 0.332 |
| ACTAGACA | -0.184 |
| GATATCCA | -0.16 |
| CCCCGTGC | 0.375 |
| AATTTTAT | 0.292 |
| ACCGACCA | 0.332 |
| AAACCGAA | -0.0132 |
| ACTCGGCA | 0.00054 |
| AGCAACCA | -0.068 |
| AAGCCCGG | 0.411 |
| AGCCGCCT | 0.0174 |
| CTAGCACC | 0.336 |
| ACGGTTGA | -0.165 |
